This passage reports Potency and activity change, negative = inhibition results from PubChem BioAssay (Tox21).

Records with an inconclusive call do not appear. Where a call stands in place of a potency, no number is given. Values without a mark were called inactive. Active and inactive are the calls of the source. The call rests on the fitted dose curve; in most records, active means well fitted inhibition curve with a large enough effect in the repeat runs; inconclusive means weak or mixed curves; inactive means flat fitted curve, though single readings scatter. Positions of bridges follow the written chain, without caps; N, C: chain ends. Non-standard residues stand in square brackets, D forms with d. Residues, ends and D or L forms follow the SMILES beside them. hArg = N=C(N)NCCCC[C@H](N)C(=O)O; Mpa = O=C(O)CCS
Potency means the concentration at half of the fitted maximal effect.

Chain of Voltage-gated inwardly rectifying potassium channel KCNH2 (Homo sapiens) (Q12809 whole entry, looked up): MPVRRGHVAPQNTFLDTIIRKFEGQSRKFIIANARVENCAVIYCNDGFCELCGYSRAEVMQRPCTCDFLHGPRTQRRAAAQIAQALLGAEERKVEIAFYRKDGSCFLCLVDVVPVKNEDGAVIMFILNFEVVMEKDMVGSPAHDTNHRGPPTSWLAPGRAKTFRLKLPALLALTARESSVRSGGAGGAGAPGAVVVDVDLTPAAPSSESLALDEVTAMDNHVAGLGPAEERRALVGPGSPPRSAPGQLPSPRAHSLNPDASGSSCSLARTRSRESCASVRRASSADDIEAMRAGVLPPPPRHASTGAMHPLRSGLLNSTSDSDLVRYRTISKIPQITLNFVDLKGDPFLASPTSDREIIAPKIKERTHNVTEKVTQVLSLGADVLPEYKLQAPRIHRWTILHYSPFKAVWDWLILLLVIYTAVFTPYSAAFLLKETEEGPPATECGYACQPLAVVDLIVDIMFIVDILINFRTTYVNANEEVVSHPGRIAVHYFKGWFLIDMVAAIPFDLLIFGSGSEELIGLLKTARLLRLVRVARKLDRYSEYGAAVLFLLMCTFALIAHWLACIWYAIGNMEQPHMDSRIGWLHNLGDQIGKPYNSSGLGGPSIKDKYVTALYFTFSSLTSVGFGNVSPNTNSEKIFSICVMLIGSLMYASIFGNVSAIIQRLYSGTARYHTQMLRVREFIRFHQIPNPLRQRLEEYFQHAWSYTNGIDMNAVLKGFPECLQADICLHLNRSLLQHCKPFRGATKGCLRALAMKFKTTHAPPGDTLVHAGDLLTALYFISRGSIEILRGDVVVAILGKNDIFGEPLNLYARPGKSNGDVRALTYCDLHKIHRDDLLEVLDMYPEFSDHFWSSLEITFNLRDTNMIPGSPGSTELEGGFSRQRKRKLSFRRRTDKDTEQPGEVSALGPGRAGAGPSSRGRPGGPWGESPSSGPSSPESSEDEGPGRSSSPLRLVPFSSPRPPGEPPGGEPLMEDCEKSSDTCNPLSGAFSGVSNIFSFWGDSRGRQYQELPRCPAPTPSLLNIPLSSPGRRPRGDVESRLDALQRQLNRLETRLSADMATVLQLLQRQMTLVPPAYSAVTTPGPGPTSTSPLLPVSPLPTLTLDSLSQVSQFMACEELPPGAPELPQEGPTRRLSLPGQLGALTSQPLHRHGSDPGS

The assay deals with Voltage-gated inwardly rectifying potassium channel KCNH2 (Homo sapiens) (UniProt Q12809). The experiment in a line: Human Ether-a-go-go-Related Gene (hERG) channel small molecule antagonists: fluorescence cell-based qHTS assay (AID 1671200). Further: nearly all actives have a fitted effect of over 50% in size. The note with it: hERG-U2OS cells, FluxOR thallium flux fluorescence; series mostly up to 76.8 µM. The text has this:
National Center for Advancing Translational Sciences [NCATS]
U.S. Environmental Protection Agency [EPA]
National Institutes of Environmental Health Sciences [NIEHS]
National Toxicology Program [NTP]
U.S. Food and Drug Administration [FDA]
Mutations in the hERG channel cause Long QT (LQT) syndrome. LQT syndrome is a cardiac disorder which can cause ventricle arrhythmia and sudden death. Additionally, compounds which block the hERG channel can cause acquired LQT syndrome. Several FDA approved drugs have been removed from the market due to their hERG blocking activity. A cell-based hERG channel inhibition assay can be used to screen chemical compounds that inhibit hERG channel. This assay measures hERG channel activity using thallium ions as surrogate ions to measure potassium into the cells.
Tox21 Assay Protocol Summary:
hERG-U2OS cells were resuspended in culture medium and dispensed into 1536-well, black wall/clear-bottom plates at 1000cells/well/3uL using a Multidrop Combi dispenser (Thermo Fisher, Waltham, MA). After plates were incubated at 37 C overnight, 3 uL of Loading Buffer provided by FluxOR II Potassium Ion Channel Assay kit (Thermo, Carlsbad, CA) was added to each well. The assay plates were then incubated at room temperature in the dark for 1h. […] After the assay plates were incubated at room temperature for 10 min, 1 uL of Stimulus Buffer provided by FluxOR II Potassium Ion Channel Assay kit was added into each well and fluorescence intensity (480nm excitation/540nm emission) was continuously measured for 2 min at 1 second intervals using a Functional Drug Screening System (FDSS) 7000EX kinetic plate reader (Hamamatsu, Japan).
For the molecule `CCCCCCC1(C)CCC(=O)O1` (stereo not given), the Potency result is “inactive”.
Still for that read-out and setting: to `CC(N)CCCC(C)(C)O` (stereo not given) belongs “inactive”.
Still for that read-out and setting: in the case of `CCc1occc(=O)c1O` it was “inactive”.
Turning to `CCCCCCCCCCCCCCCCCCOCCO`, the activity change, negative = inhibition was 3.84% [at 15.8 µM].
On to `CCO[Si](CC)(OCC)OCC`, for which the Potency entry was “inactive”.
On the same count and under the same terms, in the case of `CO[Si](CCCn1c(=O)n(CCC[Si](OC)(OC)OC)c(=O)n(CCC[Si](OC)(OC)OC)c1=O)(OC)OC` it was “inactive”; in that of `CO/N=C(/C(=O)N[C@@H]1C(=O)N2C(C(=O)[O-])=C(C[n+]3ccn4ncccc43)CS[C@H]12)c1nsc(N)n1`, “inactive”.
`O=C(O)CSCC(=O)NC1CCSC1=O` (stereo not given): the Potency result was “inactive”.
Consider `Cc1c(Cl)cccc1Cl`, for which the Potency result is “inactive”.
For the molecule `C=CCSSCCC`, the Potency entry was “inactive”.
On the same count and under the same terms, to `CCCCCc1cccc(=O)o1` belongs “inactive”; to `CC(C)Nc1ccccc1`, “inactive”; to `O=C(CCCl)NCCc1ccccc1`, “inactive”.
Same read-out and setting: to `C=C(C)[C@@H]1CC=C(C)C(=O)C1` belongs “inactive”.
The same measure, in the same setting: to `CC(=O)OC1CCCCC1C(C)(C)C` (stereo not given) belongs “inactive”.
Regarding `OCC1(CO)COCOC1`, the Potency result is “inactive”.
Still for that read-out and setting: in the case of `OCC1CCC(CO)CC1` (stereo not given) it was “inactive”.
Same read-out and setting: to `CCCC(CC)c1ccccc1` (stereo not given) belongs “inactive”; to `C[C@@H](O)C(=O)O`, “inactive”; to `CCC[C@@H]1C[C@@H](C(=O)N[C@@H]([C@H]2O[C@H](SC)[C@H](O)[C@@H](O)[C@H]2O)[C@@H](C)O)N(C)C1`, “inactive”.
Regarding `CCOC(CN1CCN(CC(C)C(=O)c2ccccc2)CC1)c1ccccc1` (stereo not given), the Potency was 10.4 µM (active).
On the same count and under the same terms, in the case of `CCC(=O)c1c(O)cc(O)cc1O` it was “inactive”.
On the same count and under the same terms, to `COC(C)(OC)OC` belongs “inactive”; to `O=C(O)CNC(=O)CNC(=O)CNC(=O)CSC(=O)c1ccccc1`, “inactive”.
Regarding `Cc1cccc(Cl)c1`, the Potency result was “inactive”.
On the same count and under the same terms, to `Nc1nc(-c2ccccc2)c(Br)c(=O)[nH]1` belongs “inactive”.
Same read-out and setting: to `CCC(=O)CC` belongs “inactive”.
On the same count and under the same terms, to `CCCCCC(C)O` (stereo not given) belongs “inactive”; to `COP(=O)(O)OP(=O)(O)OC`, “inactive”; to `COC(=O)c1ccccc1C(=O)O`, “inactive”.
For `CC1c2ccccc2CN1NC(=O)c1ccc(Cl)c(S(N)(=O)=O)c1` (stereo not given), the Potency entry was “inactive”.
The same measure, in the same setting: in the case of `Nc1nnnn1-c1ccccc1` it was “inactive”.
On to `N[C@@H](CSCCCO)C(=O)O`, for which the activity change, negative = inhibition was 17.6% [at 15.8 µM].
Regarding `C=CCCCCCCCC`, the Potency entry is “inactive”.
Still for that read-out and setting: to `CC1(C)[C@H]2CC[C@](C)(C2)[C@H]1O` belongs “inactive”; to `Cc1c(N)cccc1Cl`, “inactive”.
On to `NC(=O)[C@@H]1CSSCCC(=O)N[C@@H](CCCCN=C(N)N)C(=O)NCC(=O)N[C@@H](CC(=O)O)C(=O)N[C@@H](Cc2c[nH]c3ccccc23)C(=O)N2CCC[C@H]2C(=O)N1` ([Mpa][hArg]GDWPC-NH2; disulfide 1-7), for which the Potency result was “inactive”.
The same measure, in the same setting: in the case of `Cc1ccccc1C(N)=O` it was “inactive”; in that of `O=NN(CCCl)C(=O)NC1CCCCC1`, “inactive”.
In the case of `CC1(C)Cc2cccc(N)c2O1`, the Potency result was “inactive”.
